Results filed as inconclusive are left out. Activity calls are given as the source filed them. Unless noted, calls follow the shape of the dose curve; as a rule, active = well fitted curve in the direction sought with a large enough effect in the repeat runs; inconclusive = weak or mixed curves; inactive = no such curve, though single readings can be large; an effect the other way counts as inactive or inconclusive.
Assays:
[1] = qHTS assay to identify small molecule antagonists of the estrogen related receptor (ERR) signaling pathway from Tox21 library - cell viability counter screen (AID 1224834); also: nearly all actives have a fitted effect of over 30% in size
Summary of the method: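 CellTiter-Fluor fluorescence, read after 30 min at 37 C, measures viability of ERR cells. Cells plated at 2,000/well and incubated 6 h before pin-tool compound addition, then exposed 17.5 hours at 37 C.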

[2] = molecular target: Luciferin 4-monooxygenase (Photinus pyralis) (UniProt P08659); assay: qHTS assay to identify small molecule inhibitors of firefly luciferase (AID 1224835); also: nearly all actives have a fitted effect of over 25% in size; also: potency is read from the fitted curve at half-maximal effect
Sequence of Luciferin 4-monooxygenase (Photinus pyralis) (P08659 whole entry, looked up): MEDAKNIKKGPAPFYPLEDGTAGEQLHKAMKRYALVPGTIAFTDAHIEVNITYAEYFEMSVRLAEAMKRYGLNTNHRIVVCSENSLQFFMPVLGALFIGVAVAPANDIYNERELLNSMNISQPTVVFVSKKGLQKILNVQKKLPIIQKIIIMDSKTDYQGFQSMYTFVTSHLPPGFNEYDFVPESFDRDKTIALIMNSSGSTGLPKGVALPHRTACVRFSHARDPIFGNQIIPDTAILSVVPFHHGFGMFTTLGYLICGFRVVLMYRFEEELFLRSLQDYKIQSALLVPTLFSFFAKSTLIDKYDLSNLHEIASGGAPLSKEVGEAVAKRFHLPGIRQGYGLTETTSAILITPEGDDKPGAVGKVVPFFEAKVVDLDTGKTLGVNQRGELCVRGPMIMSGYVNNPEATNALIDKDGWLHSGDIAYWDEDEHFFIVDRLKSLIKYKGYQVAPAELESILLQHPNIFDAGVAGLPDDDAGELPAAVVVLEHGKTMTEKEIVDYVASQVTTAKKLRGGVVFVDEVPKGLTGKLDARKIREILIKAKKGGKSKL
Summary of the method: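 Inhibition of purified Photinus luciferase is measured by luminescence. Substrate levels (D-luciferin, ATP) sit at their KM values. Each compound is tested in a concentration series.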

[3] = qHTS assay to identify small molecule agonists of the constitutive androstane receptor (CAR) signaling pathway - cell viability counter screen (AID 1224836); also: nearly all actives have a fitted effect of over 45% in size
Summary of the method: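 Viability read-out: CellTiter-Fluor fluorescence after 23 h compound exposure at 37 C/5% CO2 in double-stable HepG2-CYP2B6-hCAR cells, with PK11195 present at 0.75 uM final; compounds tested in 15-point titration.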

[4] = qHTS assay to identify small molecule antagonists of the constitutive androstane receptor (CAR) signaling pathway - cell viability counter screen (AID 1224837); also: nearly all actives have a fitted effect of over 45% in size
Summary of the method: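 Cytotoxicity counter-screen: CellTiter-Fluor fluorescence after 23 h compound exposure (15-point qHTS) in double-stable HepG2-CYP2B6-hCAR cells, with 50 nM CITCO added.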

[5] = molecular target: Nuclear receptor subfamily 1 group I member 3 (Homo sapiens) (UniProt Q14994); assay: qHTS assay to identify small molecule antagonists of the constitutive androstane receptor (CAR) signaling pathway (AID 1224838);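 also: HepG2 cells stably expressing hCAR with CYP2B6 luciferase reporter stimulated by CITCO; nearly all actives have a fitted effect of over 40% in size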
Sequence of Nuclear receptor subfamily 1 group I member 3 (Homo sapiens) (Q14994 whole entry, looked up): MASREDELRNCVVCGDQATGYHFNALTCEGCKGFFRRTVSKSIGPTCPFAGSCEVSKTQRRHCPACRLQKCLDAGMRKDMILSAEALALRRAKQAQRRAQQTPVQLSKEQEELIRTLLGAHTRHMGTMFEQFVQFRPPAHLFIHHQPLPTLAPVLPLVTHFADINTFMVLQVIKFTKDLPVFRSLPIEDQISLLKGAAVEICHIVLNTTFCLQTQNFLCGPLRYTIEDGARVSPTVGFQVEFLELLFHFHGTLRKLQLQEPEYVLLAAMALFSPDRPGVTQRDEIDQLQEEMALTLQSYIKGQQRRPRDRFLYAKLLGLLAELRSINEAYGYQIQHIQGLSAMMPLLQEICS
Summary of the method: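 Antagonism measured as luciferase signal (ONE-Glo, 30 min, room temperature) in CAR-stimulated cells: HepG2-CYP2B6-hCAR double-stable line exposed 24 hr at 37 C to compound in a 15-point series plus 50 nM CITCO.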

[6] = molecular target: Nuclear receptor subfamily 1 group I member 3 (Homo sapiens) (UniProt Q14994); assay: qHTS assay to identify small molecule agonists of the constitutive androstane receptor (CAR) signaling pathway (AID 1224839);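 also: HepG2 cells stably carrying human CAR and a CYP2B6 luciferase reporter; nearly all actives have a fitted effect of over 15% in size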
Summary of the method: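 Luminescence read-out (ONE-Glo, 30 min, room temperature) from double-stable HepG2-CYP2B6-hCAR cells exposed 24 h to 15-point compound series in presence of 0.75 uM PK11195 final.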

[7] = qHTS assay to identify small molecule antagonists of the estrogen related receptor signaling pathway with the pleiotropic PPARgamma coactivator (PGC) from Tox21 10K library - cell viability counter screen (AID 1224840; active = well fitted cell-killing curve with a large enough effect in the repeat runs, not every such curve was filed as active; also: nearly all actives have a fitted effect of over 40% in size)
Summary of the method: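 Counter-screen for cytotoxicity: after 17.5 h compound exposure at 37 C, CellTiter-Fluor reagent added to PGC/ERR cells for 30 min and fluorescence read. Cells were seeded at 2,000 per well 6 h before dosing.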

[8] = qHTS assay to identify small molecule antagonists of the estrogen related receptor signaling pathway with the pleiotropic PPARgamma coactivator (PGC) from Tox21 10K library (AID 1224841; call rule not given here; also: actives are mostly falling curves and most rising ones were filed inactive; nearly all actives have a fitted effect of over 50% in size; also: potency is read from the fitted curve at half-maximal effect)
Summary of the method: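 Luminescence (One-Glo, 30 min at room temperature) after 18 h compound treatment at 37 C of PGC/ERR reporter cells plated at 2,000 cells/well and settled 6 h beforehand.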

[9] = qHTS assay to identify small molecule agonists of the estrogen related receptor signaling pathway with the pleiotropic PPARgamma coactivator (PGC) from Tox21 10K library (AID 1224842); also: nearly all actives have a fitted effect of over 15% in size
Summary of the method: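 Luminescence from One-Glo (30 min, room temperature) measured after PGC/ERR cells had 18 h at 37 C with pinned compound (23 nL in DMSO). Cells had been seeded at 2,000 per well and pre-incubated 6 h.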

[10] = molecular target: Thyrotropin receptor (Homo sapiens) (UniProt P16473); assay: qHTS assay to identify small molecule agonists of the thyroid stimulating hormone receptor (TSHR) signaling pathway (AID 1224843; calls by dose curve; also: nearly all actives have a fitted effect of over 45% in size)
Sequence of Thyrotropin receptor (Homo sapiens) (P16473 whole entry, looked up): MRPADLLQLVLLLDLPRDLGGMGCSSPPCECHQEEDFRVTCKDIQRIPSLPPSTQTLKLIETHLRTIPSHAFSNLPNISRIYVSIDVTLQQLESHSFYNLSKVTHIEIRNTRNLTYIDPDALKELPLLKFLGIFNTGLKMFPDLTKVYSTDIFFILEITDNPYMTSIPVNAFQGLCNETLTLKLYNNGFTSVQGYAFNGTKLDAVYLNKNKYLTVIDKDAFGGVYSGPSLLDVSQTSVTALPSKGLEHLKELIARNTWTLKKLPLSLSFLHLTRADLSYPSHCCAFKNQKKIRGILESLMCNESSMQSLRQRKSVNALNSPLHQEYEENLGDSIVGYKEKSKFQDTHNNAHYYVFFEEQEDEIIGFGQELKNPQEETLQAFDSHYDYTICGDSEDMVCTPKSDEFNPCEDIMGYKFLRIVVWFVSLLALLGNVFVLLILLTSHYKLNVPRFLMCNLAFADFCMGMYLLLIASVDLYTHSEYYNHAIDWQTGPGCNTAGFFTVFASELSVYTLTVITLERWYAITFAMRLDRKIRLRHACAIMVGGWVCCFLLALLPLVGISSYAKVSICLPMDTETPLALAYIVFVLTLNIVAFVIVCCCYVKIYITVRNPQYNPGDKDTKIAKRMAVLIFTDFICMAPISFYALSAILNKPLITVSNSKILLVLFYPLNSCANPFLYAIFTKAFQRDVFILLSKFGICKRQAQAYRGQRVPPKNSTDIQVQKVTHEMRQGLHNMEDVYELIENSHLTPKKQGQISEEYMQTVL
Summary of the method: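 Agonist activity read as cAMP rise via d2/cryptate HTRF competition, 1 h room-temperature detection, in HEK293 cells expressing TSHR. Fifteen-point titrations, each run in triplicate, with a 30 min room-temperature incubation beforehand.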

[11] = qHTS assay to identify small molecule agonists of H2AX (AID 1224845; active = well fitted activation curve with a large enough effect in the signal ratio in the repeat runs, not every such curve was filed as active; the % refers to the signal ratio)
Summary of the method: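 Phospho-H2AX Ser139 measured by HTRF (ex 320 nm; em 665 and 620 nm) after 24 hr antibody incubation. Compounds, 15 concentrations, 0.76% DMSO, were applied to CHO-K1 cells for 3hr at 37C before lysis.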

[12] = qHTS assay to identify small molecule agonists of H2AX - cell viability counter screen (AID 1224847; calls by dose curve;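 also: wild-type CHO-K1 cells; top concentration of the series differs between compounds; nearly all actives have a fitted effect of over 30% in size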)
Summary of the method: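 CHO-K1 wt, 1000 cells/well, o/n 37C; cpds 15 conc, 3 h 37C, 0.76% DMSO; CellTiter-Glo, 30 min RT, luminescence.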

[13] = qHTS assay to identify small molecule antagonists of the estrogen related receptor (ERR) signaling pathway from Tox21 library (AID 1224848); also: nearly all actives have a fitted effect of over 50% in size; also: potency is read from the fitted curve at half-maximal effect
Summary of the method: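 Luciferase luminescence (ONE-Glo, 30 min room temperature) was the read-out. Cells of the NTP-supplied ERR line, 2,000 per well, were given 6 h at 37 C before compound addition in DMSO and 18 h exposure at 37 C.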

[14] = qHTS assay to identify small molecule agonists of the estrogen related receptor (ERR) signaling pathway from Tox21 library (AID 1224849; calls by dose curve; also: nearly all actives have a fitted effect of over 15% in size); conditions: ERR reporter cell line, ONE-Glo luciferase, 18 h; at 92.4 µM (top of the series) unless noted
Summary of the method: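 Luminescent agonist read-out (One-Glo, 30-minute room-temperature incubation) following 18-hour compound treatment at 37 C of the ERR cell line, which had been plated 6 hours before dosing.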

[15] = qHTS RealTime-Glo MT Cell Viability Assay in HepG2 cells - 24 hour (AID 1224867); also: nearly all actives have a fitted effect of over 50% in size
Summary of the method: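 Cells + NanoLuc/prosubstrate dispensed (600 cells/well) → 5 h at 37 C/5% CO2 → compounds in DMSO transferred → 40 h incubation at 37 C, luminescence read at 0, 8, 16, 24, 32, 40 h.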

[16] = qHTS RealTime-Glo MT Cell Viability Assay in HEK293 cells - 32 hour (AID 1224868); also: top concentration of the series differs between compounds; nearly all actives have a fitted effect of over 50% in size
Summary of the method: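 Tox21 10K qHTS, HEK293, 600 cells/well, RealTime-Glo reagent co-dispensed with cells; 5 h preincubation, compound by pintool, 37 C, luminescence at 0–40 h.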

[17] = A CellTox Green Cytotoxicity Assay to monitor cytotoxicity in HEK293 cells - 0 hour (AID 1224869); also: nearly all actives have a fitted effect of over 50% in size
Summary of the method: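 Fluorescence from a DNA-binding dye excluded by viable cells was measured repeatedly in the same HEK293 wells (600 cells/well) during continuous compound exposure at 37 C. Each assay gives one read point: 0, 8, 16, 24, 32 or 40 h.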

[18] = qHTS assay to identify small molecule agonists of the estrogen related receptor signaling pathway with the pleiotropic PPARgamma coactivator (PGC) (AID 1224823)
Summary of the method: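 Luminescence from One-Glo reagent (30 min, room temperature) was read after 18 h compound treatment at 37 C of PGC/ERR cells plated 6 h beforehand; compounds delivered in DMSO by pin tool.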

[19] = qHTS assay to identify small molecule agonists of the hypoxia (HIF-1) signaling pathway (AID 1224846; active = well fitted activation curve with a large enough effect in the signal ratio in the repeat runs, not every such curve was filed as active; the % refers to the signal ratio)
Summary of the method: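 Compounds added to ME-180 cells carrying hypoxia-response-element beta-lactamase reporter (0.5% dialyzed FBS, 5 h preplating), 17 h at 37C; agonist activity detected by CCF4-AM B/G FRET read-out.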

[20] = qHTS assay to identify small molecule agonists of the hypoxia (HIF-1) signaling pathway - cell viability counter screen (AID 1224844; calls by dose curve; also: nearly all actives have a fitted effect of over 50% in size)
Summary of the method: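 Cytotoxicity measured by CellTiter-Glo ATP luminescence in the wells also read for beta-lactamase signal. Cells were HRE-bla ME-180 (2,000/well, 0.5% dialyzed FBS), exposed to compounds for 17 h at 37C.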
% is scaled to controls: 0 for no effect and ±100 for the full control effect.

NCCOCCOCCN
inactive: Potency [1] | Potency [2] | Potency [3] | Potency [4] | Potency [5] | Potency [6] | Potency [7] | Potency [8] | Potency [9] | Potency [10] | Potency [11] | Potency [12] | Potency [13] | activity change, positive = activation [14] -4.55% | outcome [15] | Potency [16] | Potency [17]

O=C(Nc1ccccc1)c1cc([N+](=O)[O-])ccc1Cl
active: Potency [8] 15.4 µM | Potency [13] 54.5 µM
inactive: outcome [18] | Potency [1] | Potency [3] | Potency [4] | Potency [5] | Potency [6] | Potency [7] | Potency [9] | Potency [10] | Potency [11] | outcome [19] | Potency [12] | activity change, positive = activation [14] -35.1% | outcome [15] | Potency [16]

C/C=C1\[C@H]2C=C(C)C[C@]1(N)c1ccc(=O)[nH]c1C2
inactive: Potency [1] | Potency [2] | Potency [3] | Potency [4] | Potency [5] | Potency [6] | Potency [7] | Potency [10] | Potency [20] | Potency [11] | outcome [15] | Potency [16]

O=C(OC1C[C@H]2CC[C@@H](C1)[N+]21CCCC1)C(O)(c1ccccc1)c1ccccc1 (stereo partly drawn)
inactive: Potency [1] | Potency [2] | Potency [3] | Potency [4] | Potency [5] | Potency [6] | Potency [7] | Potency [10] | Potency [20] | Potency [11] | outcome [15] | Potency [16] | Potency [17]

O=C(O)c1cccnc1Nc1cccc(C(F)(F)F)c1
inactive: outcome [18] | Potency [1] | Potency [3] | Potency [4] | Potency [5] | Potency [7] | Potency [8] | Potency [9] | Potency [20] | Potency [11] | Potency [12] | activity change, positive = activation [14] -25.2% [at 42.5 µM] | outcome [15] | Potency [16] | Potency [17]
active: Potency [2] 19.5 µM

C[Si](C)(C)O[Si](C)(C)O[Si](C)(C)C
inactive: Potency [1] | Potency [2] | Potency [3] | Potency [4] | Potency [5] | Potency [6] | Potency [7] | Potency [10] | Potency [20] | Potency [11] | outcome [19] | Potency [12] | outcome [15] | Potency [17]

O=[N+]([O-])c1cccc(I)c1
inactive: Potency [1] | Potency [2] | Potency [3] | Potency [4] | Potency [5] | Potency [6] | Potency [7] | Potency [10] | Potency [20] | Potency [11] | outcome [19] | outcome [15] | Potency [16] | Potency [17]

Cc1ccc2ccccc2c1[N+](=O)[O-]
inactive: Potency [1] | Potency [2] | Potency [3] | Potency [4] | Potency [5] | Potency [6] | Potency [7] | Potency [10] | Potency [20] | Potency [11] | Potency [12] | outcome [15]

CC(=O)S[C@H](C(=O)N[C@H]1Cc2ccccc2[C@H]2CCC[C@@H](C(=O)O)N2C1=O)C(C)C
inactive: Potency [1] | Potency [2] | Potency [3] | Potency [4] | Potency [5] | Potency [6] | Potency [7] | Potency [8] | Potency [9] | Potency [10] | Potency [20] | outcome [19] | Potency [12] | Potency [13] | activity change, positive = activation [14] 1.31% | outcome [15] | Potency [16] | Potency [17]
